# Source: ChEMBL document CHEMBL1961873, “Compounds: GSK PKIS; Assays: Nanosyn kinase panel” (2012)
# What was measured:
# [1] = target: T1, Mitogen-activated protein kinase 12 (Homo sapiens) (UniProt P53778); conditions: at 1 µM;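 further: values are averaged p38gamma kinase inhibition readings, compounds tested at 1 µM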
# T1 sequence (whole entry): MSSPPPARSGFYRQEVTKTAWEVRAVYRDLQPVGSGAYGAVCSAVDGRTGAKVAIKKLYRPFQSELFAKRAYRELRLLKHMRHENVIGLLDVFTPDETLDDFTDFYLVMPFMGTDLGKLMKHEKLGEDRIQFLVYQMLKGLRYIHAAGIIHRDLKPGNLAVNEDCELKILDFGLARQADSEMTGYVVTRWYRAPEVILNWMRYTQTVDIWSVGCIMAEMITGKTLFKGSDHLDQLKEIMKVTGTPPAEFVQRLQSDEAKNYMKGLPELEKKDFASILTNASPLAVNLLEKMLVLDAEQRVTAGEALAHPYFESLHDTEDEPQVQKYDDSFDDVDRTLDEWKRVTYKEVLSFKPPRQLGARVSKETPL
# [2] = target: SRSF protein kinase 1 (Homo sapiens) (UniProt Q96SB4); conditions: at 0.1 µM
# [3] = target: SRSF protein kinase 1 (Homo sapiens) (UniProt Q96SB4); conditions: at 1 µM
# [4] = target: Phosphatidylinositol 4,5-bisphosphate 3-kinase catalytic subunit alpha isoform (Homo sapiens) (UniProt P42336); conditions: at 0.1 µM
# [5] = target: Phosphatidylinositol 4,5-bisphosphate 3-kinase catalytic subunit alpha isoform (Homo sapiens) (UniProt P42336); conditions: at 1 µM
# [6] = target: T2, Phosphatidylinositol 4,5-bisphosphate 3-kinase catalytic subunit delta isoform (Homo sapiens) (UniProt O00329); conditions: at 0.1 µM
# T2 sequence (whole entry): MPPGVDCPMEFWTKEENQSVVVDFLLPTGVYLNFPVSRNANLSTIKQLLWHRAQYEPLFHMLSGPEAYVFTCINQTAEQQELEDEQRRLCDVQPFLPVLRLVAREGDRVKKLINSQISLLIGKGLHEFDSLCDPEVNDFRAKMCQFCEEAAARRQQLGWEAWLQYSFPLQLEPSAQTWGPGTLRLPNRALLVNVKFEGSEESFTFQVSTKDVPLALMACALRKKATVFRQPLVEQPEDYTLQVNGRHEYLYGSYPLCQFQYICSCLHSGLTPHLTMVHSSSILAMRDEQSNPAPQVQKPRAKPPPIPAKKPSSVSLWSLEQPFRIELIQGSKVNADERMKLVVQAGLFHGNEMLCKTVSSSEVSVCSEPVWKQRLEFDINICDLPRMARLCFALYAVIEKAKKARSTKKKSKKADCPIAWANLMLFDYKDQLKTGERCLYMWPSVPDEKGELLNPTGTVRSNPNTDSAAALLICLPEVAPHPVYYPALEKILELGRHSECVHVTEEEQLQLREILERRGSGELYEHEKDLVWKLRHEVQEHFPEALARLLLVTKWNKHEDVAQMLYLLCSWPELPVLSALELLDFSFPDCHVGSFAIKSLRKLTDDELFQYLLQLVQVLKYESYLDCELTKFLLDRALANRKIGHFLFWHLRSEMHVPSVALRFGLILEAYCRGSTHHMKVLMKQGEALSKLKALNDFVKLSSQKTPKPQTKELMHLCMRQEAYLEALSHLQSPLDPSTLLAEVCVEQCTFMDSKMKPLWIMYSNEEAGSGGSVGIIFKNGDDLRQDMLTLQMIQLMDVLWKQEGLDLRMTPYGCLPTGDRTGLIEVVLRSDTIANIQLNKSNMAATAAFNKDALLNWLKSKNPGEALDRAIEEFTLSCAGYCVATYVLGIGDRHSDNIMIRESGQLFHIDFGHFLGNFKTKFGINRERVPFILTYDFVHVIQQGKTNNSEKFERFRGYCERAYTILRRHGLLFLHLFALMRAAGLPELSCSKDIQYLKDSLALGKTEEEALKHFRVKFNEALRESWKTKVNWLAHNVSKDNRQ
# [7] = target: T2, Phosphatidylinositol 4,5-bisphosphate 3-kinase catalytic subunit delta isoform (Homo sapiens); conditions: at 1 µM
# [8] = target: Phosphatidylinositol 4-kinase beta (Homo sapiens) (UniProt Q9UBF8); conditions: at 0.1 µM
# [9] = target: Phosphatidylinositol 4-kinase beta (Homo sapiens) (UniProt Q9UBF8); conditions: at 1 µM
# [10] = target: Sphingosine kinase 1 (Homo sapiens) (UniProt Q9NYA1); conditions: at 0.1 µM
# [11] = target: Sphingosine kinase 1 (Homo sapiens) (UniProt Q9NYA1); conditions: at 1 µM
# [12] = target: T3, Sphingosine kinase 2 (Homo sapiens) (UniProt Q9NRA0); conditions: at 0.1 µM
# T3 sequence (whole entry): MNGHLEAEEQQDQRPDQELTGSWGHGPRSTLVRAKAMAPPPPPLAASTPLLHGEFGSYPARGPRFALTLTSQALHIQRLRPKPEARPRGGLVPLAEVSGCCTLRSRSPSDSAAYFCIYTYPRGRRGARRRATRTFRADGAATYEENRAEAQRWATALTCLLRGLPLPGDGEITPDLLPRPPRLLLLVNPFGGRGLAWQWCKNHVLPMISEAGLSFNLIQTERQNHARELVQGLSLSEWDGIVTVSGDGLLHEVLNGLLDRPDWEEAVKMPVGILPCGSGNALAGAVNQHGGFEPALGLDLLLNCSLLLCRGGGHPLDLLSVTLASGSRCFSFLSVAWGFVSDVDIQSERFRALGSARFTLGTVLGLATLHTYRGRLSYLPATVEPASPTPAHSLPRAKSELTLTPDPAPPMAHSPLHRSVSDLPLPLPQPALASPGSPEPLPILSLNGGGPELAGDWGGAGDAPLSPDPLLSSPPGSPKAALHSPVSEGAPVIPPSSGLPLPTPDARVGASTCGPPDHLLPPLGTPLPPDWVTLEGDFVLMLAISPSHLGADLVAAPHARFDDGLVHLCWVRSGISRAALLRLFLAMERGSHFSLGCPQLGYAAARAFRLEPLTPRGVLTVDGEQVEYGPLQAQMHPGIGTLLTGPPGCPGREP
# [13] = target: T3, Sphingosine kinase 2 (Homo sapiens); conditions: at 1 µM
# [14] = target: Casein kinase II subunit alpha (Homo sapiens) (UniProt P68400); conditions: at 0.1 µM
# [15] = target: Casein kinase II subunit alpha (Homo sapiens) (UniProt P68400); conditions: at 1 µM
# [16] = target: T4, Inhibitor of nuclear factor kappa-B kinase subunit alpha (Homo sapiens) (UniProt O15111); conditions: at 0.1 µM
# T4 sequence (whole entry): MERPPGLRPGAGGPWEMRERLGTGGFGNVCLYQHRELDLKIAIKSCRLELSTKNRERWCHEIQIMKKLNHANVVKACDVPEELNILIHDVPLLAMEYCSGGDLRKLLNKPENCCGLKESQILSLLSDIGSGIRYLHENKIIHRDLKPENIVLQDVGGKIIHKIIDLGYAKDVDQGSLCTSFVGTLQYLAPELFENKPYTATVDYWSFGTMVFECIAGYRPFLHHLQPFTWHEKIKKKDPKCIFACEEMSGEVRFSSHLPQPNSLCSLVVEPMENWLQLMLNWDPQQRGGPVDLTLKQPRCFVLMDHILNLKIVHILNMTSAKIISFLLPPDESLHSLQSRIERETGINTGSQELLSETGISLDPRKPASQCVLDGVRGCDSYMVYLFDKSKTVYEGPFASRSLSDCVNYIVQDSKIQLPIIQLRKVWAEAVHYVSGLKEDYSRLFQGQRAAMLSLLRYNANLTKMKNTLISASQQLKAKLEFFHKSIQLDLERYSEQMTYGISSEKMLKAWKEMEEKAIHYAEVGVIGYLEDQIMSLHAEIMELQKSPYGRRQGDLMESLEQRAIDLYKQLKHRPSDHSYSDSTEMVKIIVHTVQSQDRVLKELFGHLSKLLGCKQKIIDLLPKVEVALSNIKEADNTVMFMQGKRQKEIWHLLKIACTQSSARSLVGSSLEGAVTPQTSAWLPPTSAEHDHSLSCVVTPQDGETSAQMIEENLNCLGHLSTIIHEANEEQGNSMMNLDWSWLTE
# [17] = target: T4, Inhibitor of nuclear factor kappa-B kinase subunit alpha (Homo sapiens); conditions: at 1 µM
# [18] = target: T5, Inhibitor of nuclear factor kappa-B kinase subunit beta (Homo sapiens) (UniProt O14920); conditions: at 0.1 µM
# T5 sequence (whole entry): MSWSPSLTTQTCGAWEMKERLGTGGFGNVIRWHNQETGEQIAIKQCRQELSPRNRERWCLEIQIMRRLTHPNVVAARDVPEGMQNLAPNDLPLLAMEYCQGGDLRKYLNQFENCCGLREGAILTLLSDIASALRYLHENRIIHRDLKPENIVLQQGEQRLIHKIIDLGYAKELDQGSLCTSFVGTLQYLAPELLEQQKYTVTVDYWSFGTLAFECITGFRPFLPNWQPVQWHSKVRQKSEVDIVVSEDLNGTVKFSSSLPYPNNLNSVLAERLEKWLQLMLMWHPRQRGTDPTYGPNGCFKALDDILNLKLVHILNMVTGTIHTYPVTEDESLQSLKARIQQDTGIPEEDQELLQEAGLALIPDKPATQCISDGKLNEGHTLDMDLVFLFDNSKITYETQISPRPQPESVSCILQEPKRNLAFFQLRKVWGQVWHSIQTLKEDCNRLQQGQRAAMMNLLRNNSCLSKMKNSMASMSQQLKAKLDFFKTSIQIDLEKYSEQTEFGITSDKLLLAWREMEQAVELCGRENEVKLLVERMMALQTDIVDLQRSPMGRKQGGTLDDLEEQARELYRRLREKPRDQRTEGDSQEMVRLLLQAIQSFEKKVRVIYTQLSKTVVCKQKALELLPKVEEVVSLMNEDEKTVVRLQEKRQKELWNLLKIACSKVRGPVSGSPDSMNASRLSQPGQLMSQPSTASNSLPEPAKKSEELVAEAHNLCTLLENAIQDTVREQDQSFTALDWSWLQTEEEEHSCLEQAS
# [19] = target: T5, Inhibitor of nuclear factor kappa-B kinase subunit beta (Homo sapiens); conditions: at 1 µM
# [20] = target: T6, Inhibitor of nuclear factor kappa-B kinase subunit epsilon (Homo sapiens) (UniProt Q14164); conditions: at 0.1 µM;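 further: mean inhibition of IKKε reported, from the GSK PKIS dataset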
# T6 sequence (whole entry): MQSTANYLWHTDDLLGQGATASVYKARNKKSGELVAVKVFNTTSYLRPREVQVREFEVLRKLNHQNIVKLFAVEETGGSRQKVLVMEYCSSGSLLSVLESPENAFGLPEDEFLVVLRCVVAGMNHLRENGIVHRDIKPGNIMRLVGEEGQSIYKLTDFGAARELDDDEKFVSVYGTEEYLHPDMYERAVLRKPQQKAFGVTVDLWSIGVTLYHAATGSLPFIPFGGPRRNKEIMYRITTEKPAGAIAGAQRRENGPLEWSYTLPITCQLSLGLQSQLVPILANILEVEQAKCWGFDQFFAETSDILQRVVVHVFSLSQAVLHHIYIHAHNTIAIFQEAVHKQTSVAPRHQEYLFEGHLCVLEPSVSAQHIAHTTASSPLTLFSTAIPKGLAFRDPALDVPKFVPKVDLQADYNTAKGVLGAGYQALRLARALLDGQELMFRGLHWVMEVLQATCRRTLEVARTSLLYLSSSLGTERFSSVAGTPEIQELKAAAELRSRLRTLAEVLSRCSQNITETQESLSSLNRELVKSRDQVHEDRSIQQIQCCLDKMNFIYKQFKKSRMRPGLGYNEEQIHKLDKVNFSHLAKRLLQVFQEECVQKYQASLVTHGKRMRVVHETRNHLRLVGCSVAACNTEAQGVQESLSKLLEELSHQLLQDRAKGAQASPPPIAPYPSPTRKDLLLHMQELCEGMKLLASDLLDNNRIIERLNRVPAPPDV
# Chain of Phosphatidylinositol 4-kinase beta (Homo sapiens) (Q9UBF8 2-816 limits assumed): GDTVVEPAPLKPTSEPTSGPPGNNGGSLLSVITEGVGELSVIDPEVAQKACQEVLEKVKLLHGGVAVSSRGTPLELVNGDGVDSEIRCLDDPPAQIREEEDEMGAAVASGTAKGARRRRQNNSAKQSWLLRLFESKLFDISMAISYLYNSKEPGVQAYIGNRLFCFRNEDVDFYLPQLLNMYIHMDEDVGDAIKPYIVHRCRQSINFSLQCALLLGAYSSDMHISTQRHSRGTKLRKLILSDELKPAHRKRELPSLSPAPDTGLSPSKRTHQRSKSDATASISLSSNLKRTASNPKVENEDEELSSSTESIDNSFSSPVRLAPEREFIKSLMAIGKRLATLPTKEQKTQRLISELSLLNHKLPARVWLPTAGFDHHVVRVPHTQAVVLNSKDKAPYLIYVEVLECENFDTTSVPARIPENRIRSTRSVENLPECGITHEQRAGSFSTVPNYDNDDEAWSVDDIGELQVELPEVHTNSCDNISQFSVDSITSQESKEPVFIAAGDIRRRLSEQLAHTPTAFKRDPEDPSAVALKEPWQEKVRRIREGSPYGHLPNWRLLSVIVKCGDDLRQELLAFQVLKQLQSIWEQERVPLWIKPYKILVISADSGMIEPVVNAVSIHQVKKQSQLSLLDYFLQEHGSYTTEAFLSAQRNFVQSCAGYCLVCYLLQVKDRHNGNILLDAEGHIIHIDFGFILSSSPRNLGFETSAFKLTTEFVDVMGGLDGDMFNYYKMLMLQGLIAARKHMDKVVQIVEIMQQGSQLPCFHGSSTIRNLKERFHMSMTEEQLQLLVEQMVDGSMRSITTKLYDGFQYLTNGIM
# Chain of Casein kinase II subunit alpha (Homo sapiens) (P68400 whole entry, looked up): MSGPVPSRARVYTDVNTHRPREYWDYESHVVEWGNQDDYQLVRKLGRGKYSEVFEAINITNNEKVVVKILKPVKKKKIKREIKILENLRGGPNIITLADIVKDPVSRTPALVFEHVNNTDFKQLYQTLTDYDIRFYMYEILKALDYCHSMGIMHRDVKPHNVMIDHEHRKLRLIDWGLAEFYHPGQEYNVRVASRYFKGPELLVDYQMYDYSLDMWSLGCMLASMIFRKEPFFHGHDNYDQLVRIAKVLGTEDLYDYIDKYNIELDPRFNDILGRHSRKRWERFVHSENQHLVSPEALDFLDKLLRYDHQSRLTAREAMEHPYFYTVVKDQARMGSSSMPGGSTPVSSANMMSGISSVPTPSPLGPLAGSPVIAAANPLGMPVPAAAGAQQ
# Chain of SRSF protein kinase 1 (Homo sapiens) (Q96SB4 whole entry, canonical isoform): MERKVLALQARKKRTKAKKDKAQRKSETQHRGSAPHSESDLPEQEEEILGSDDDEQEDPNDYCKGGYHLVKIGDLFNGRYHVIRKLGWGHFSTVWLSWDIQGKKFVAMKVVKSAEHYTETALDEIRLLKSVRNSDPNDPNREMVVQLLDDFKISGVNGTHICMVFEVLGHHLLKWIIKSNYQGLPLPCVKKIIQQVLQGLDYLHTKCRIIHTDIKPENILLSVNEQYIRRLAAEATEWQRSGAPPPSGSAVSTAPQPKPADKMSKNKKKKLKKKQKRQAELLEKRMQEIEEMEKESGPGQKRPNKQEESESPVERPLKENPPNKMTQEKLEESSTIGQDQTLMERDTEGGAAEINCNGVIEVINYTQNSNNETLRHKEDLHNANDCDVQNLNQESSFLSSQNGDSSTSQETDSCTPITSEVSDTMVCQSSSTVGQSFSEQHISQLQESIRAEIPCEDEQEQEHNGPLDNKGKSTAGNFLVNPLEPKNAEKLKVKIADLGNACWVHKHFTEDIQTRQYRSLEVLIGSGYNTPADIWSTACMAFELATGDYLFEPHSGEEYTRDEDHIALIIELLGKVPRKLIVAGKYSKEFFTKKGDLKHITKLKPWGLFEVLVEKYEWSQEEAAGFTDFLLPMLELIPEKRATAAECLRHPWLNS
# Chain of Phosphatidylinositol 4,5-bisphosphate 3-kinase catalytic subunit alpha isoform (Homo sapiens) (P42336 whole entry, canonical isoform): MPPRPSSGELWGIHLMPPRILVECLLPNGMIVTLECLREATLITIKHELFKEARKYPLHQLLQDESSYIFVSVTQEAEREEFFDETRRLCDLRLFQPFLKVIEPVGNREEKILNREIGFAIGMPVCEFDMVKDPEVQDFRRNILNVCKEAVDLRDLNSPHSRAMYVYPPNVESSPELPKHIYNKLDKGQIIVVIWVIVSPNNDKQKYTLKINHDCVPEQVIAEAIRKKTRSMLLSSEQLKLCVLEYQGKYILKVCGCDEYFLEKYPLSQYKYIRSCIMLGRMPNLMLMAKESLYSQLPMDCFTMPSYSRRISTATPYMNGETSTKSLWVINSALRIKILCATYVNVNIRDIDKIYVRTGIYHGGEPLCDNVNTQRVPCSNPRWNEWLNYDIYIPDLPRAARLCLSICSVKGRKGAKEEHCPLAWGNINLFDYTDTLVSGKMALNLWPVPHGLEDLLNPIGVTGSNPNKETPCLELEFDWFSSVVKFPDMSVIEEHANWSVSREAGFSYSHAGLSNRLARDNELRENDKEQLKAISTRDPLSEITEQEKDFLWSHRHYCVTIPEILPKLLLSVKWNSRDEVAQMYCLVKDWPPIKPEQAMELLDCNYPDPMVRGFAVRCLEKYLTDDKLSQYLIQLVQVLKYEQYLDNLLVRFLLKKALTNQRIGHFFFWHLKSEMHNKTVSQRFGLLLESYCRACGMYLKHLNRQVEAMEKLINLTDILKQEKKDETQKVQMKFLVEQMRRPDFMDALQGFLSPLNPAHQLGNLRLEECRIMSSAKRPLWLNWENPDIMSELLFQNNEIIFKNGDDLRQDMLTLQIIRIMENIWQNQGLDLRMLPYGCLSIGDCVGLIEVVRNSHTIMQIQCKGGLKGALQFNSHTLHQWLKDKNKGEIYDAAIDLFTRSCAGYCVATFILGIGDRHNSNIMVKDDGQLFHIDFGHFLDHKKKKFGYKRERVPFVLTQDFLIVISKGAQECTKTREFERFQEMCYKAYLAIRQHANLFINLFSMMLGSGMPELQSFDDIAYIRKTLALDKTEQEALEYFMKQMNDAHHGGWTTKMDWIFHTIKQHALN
# Chain of Sphingosine kinase 1 (Homo sapiens) (Q9NYA1 whole entry): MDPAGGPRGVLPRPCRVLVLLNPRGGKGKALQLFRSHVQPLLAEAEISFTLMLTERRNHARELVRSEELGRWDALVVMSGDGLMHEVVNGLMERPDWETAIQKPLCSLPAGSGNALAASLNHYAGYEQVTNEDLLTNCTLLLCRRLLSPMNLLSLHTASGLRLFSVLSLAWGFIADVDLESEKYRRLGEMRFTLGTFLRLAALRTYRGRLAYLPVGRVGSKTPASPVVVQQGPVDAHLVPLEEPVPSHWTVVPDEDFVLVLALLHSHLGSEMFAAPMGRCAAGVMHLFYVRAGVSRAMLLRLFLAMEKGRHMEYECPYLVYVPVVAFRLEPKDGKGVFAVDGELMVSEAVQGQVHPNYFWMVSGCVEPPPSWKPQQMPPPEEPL
compound,measurement,setting,value
COc1cc(N2CCN(C(C)C)CC2)ccc1Nc1nc(Nc2cccc3ncccc23)c2cc[nH]c2n1,inhibition,[1],-0.51%
same,inhibition,[2],-1.39%
same,inhibition,[3],-1.2%
same,inhibition,[4],-0.92%
same,inhibition,[5],1.96%
same,inhibition,[6],-1.65%
same,inhibition,[7],4.18%
same,inhibition,[8],5.9%
same,inhibition,[9],-2.85%
same,inhibition,[10],0%
same,inhibition,[11],-2%
same,inhibition,[12],0%
same,inhibition,[13],-0.78%
same,inhibition,[14],1.04%
same,inhibition,[15],1.8%
same,inhibition,[16],4.1%
same,inhibition,[17],-3.72%
same,inhibition,[18],1.05%
same,inhibition,[19],-2.01%
same,inhibition,[20],-1.3%
NC(=O)c1ccc2c(-c3ccnc(NCCCO)n3)c(-c3ccc(F)cc3)nn2c1,inhibition,[1],3.04%
same,inhibition,[2],-2.08%
same,inhibition,[3],-2.11%
same,inhibition,[4],2.83%
same,inhibition,[5],6.09%
same,inhibition,[6],2.78%
same,inhibition,[7],6.2%
same,inhibition,[8],-2.18%
same,inhibition,[9],3.6%
same,inhibition,[10],-2.85%
same,inhibition,[11],-1.09%
same,inhibition,[12],0.78%
same,inhibition,[13],-0.19%
same,inhibition,[14],3.49%
same,inhibition,[15],3.53%
same,inhibition,[16],8.35%
same,inhibition,[17],4.86%
same,inhibition,[18],7.11%
same,inhibition,[19],2.1%
same,inhibition,[20],4.91%
COc1ccc(-c2nn3ncccc3c2-c2ccnc(Nc3ccc(F)c(F)c3)n2)cc1,inhibition,[1],2.57%
same,inhibition,[2],-0.49%
same,inhibition,[3],4.3%
same,inhibition,[4],4.28%
same,inhibition,[5],3.75%
same,inhibition,[6],1.6%
same,inhibition,[7],1.61%
same,inhibition,[8],-1.35%
same,inhibition,[9],-6.41%
same,inhibition,[10],-0.41%
same,inhibition,[11],-4.19%
same,inhibition,[12],5.2%
same,inhibition,[13],0%
same,inhibition,[14],5.76%
same,inhibition,[15],10.5%
same,inhibition,[16],3.55%
same,inhibition,[17],8.81%
same,inhibition,[18],4.66%
same,inhibition,[19],5.58%
same,inhibition,[20],9.89%
